Results on nine compounds are retold here after the supplement of paper PMC4237247.

SMILES strings stand for the structures.

This assay concerns HeLa. In words: percent cells in G1 phase; higher = more G1 arrest. To be noted: 10 µM; 20 h; hit class: G1-phase inhibitor. The method, then:
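HTS of 79,827 drug-like compounds at 10 uM. HeLa cells in 384-well plates were treated for 20 h, fixed, stained with Vybrant DyeCycle Green and scanned on an Acumen eX3 cytometer to give per-well cell cycle profiles (% cells in each phase). The plate Z' was 0.51. Only hits are listed: G1 hits >4 SD and S hits >5 SD from the mean.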
Take `C[C@@H]1C[C@@H]([C@H](O)CC2CC(=O)NC(=O)C2)C(=O)[C@@H](C)C1` [Cycloheximide]: the “percent cells in G1 phase” value came out at 77%.

As for `CC(C)(C)c1cc(C=C(C#N)C#N)cc(C(C)(C)C)c1O`, the “percent cells in G1 phase” value is 75.1%.

On to `C/C(=C\c1ccc(Cl)cc1)[N+](=O)[O-]`, for which the “percent cells in G1 phase” value amounted to 69.2%.

For the compound `C[C@@H]1O[C@@H](O[C@H]2C[C@@H](O)[C@]3(CO)[C@H]4[C@H](O)C[C@]5(C)[C@@H](C6=CC(=O)OC6)CC[C@]5(O)[C@@H]4CC[C@]3(O)C2)[C@H](O)[C@H](O)[C@H]1O`, the “percent cells in G1 phase” value is 70.1%.

Regarding `O=[N+]([O-])c1ccc(NCCO)c2ncccc12`, the “percent cells in G1 phase” value turned out to be 69.5%.

`C/C=C(/C)C(=O)O[C@H]1C(C)=C2[C@H]([C@@H]1OC(=O)CCCCCCC)[C@@](C)(OC(C)=O)C[C@H](OC(=O)CCC)[C@@]1(O)[C@H]2OC(=O)[C@@]1(C)O`: the “percent cells in G1 phase” value came to 81.5%.

In the case of `CNc1ccc2oc(C[C@H]3O[C@@]4(CC[C@H]3C)O[C@H]([C@H](C)C(=O)c3ccc[nH]3)[C@H](C)C[C@H]4C)nc2c1C(=O)O`, the “percent cells in G1 phase” value came out at 84.7%.

For the compound `CNC1CC2OC(C)(C1OC)n1c3ccccc3c3c4c(c5c6ccccc6n2c5c31)C(=O)NC4` (centres undefined), the “percent cells in G1 phase” value amounted to 86.7%.

Regarding `C[C@@]12C(=O)OC(=O)[C@]1(C)[C@H]1CC[C@@H]2O1`, the “percent cells in G1 phase” value was 70.6%.
